Consider 21 compounds from PubChem BioAssay (NCATS).

The subject of one assay is MCC-13. The assay is described as follows: qHTS assay to identify novel small-molecules to repurpose for Merkel cell carcinoma treatment (AID 1296009). Also: nearly all actives have a fitted effect of over 60% in size. Also: potency is read from the fitted curve at half-maximal effect. The conditions noted are these: MCC and control cell lines, CellTiter-Glo viability, 72 h; series mostly up to 46 µM. Summed up:
(§1)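 Cell viability, measured as CellTiter-Glo luminescence, was normalized between DMSO and no-cell wells. The cells had been exposed to 8- or 11-point compound dilutions for 72 hr at 37 degree celsius.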
Background: Quantitative high-throughput screening tests each substance at several concentrations.

The subject of another assay is MCC-26. The assay is described as above. Conditions: MCC and control cell lines, CellTiter-Glo viability, 72 h; series mostly up to 46 µM. In a few lines: as §1
In the next assay the test system is MKL-1. The description is as above. The conditions noted are these: MCC and control cell lines, CellTiter-Glo viability, 72 h; series mostly up to 46 µM. In a few lines:
as §1
A general note: Cellular ATP, detected with luciferase, serves as a proxy for viable cell number.

Another assay relates to MKL-2. Described as above. The conditions noted are these: MCC and control cell lines, CellTiter-Glo viability, 72 h; series mostly up to 46 µM. In a few lines: as §1
Another assay relates to UISO. Described as above. Conditions: MCC and control cell lines, CellTiter-Glo viability, 72 h; series mostly up to 46 µM. In a few lines:
as §1

The test system of a further assay is WaGa. Described as above. Conditions: MCC and control cell lines, CellTiter-Glo viability, 72 h; series mostly up to 46 µM. Summed up:
as §1

Assay [1] in a line: Drug repurposing screens with cells derived from glioblastoma tumor samples (AID 1345199). Also: nearly all actives have a fitted effect of over 40% in size. The conditions noted are these: GBM patient neurospheres viability, ATP luminescence, 48 h; Potency: tumour line A; series mostly up to 46.1 µM. In a few lines: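 Primary testing used CD133+ neurospheres from four GBM patients, seven concentrations, 48 h exposure and ATP-based viability; confirmation added three slower-growing patient lines.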

The test system of another assay is CASKI. The assay is described as follows: Primary qHTS to identify gynecologic anti-cancer compounds using libraries of approved drugs and bioactive compounds (AID 1345084). Also: nearly all actives have a fitted effect of over 55% in size. The conditions noted are these: Gynecologic cancer cell panel viability, ATPlite luminescence, 48 h; series mostly up to 57.5 µM. In a few lines:
(§2)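 Cells, 1,000 per well, plated 16 h, then exposed 48 h at 37 C to compounds. Viability by ATPlite luminescence after 15 min at room temperature.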

A further assay has as its system Es-2. The description is as above. Conditions: Gynecologic cancer cell panel viability, ATPlite luminescence, 48 h; series mostly up to 57.5 µM. In a few lines: as §2
The subject of the next assay is HeLa. The description is as above. The conditions noted are these: Gynecologic cancer cell panel viability, ATPlite luminescence, 48 h; series mostly up to 57.5 µM. In a few lines: as §2
In another assay the test system is Hek293T. Described as above. Conditions: Gynecologic cancer cell panel viability, ATPlite luminescence, 48 h, control line for the selectivity index; series mostly up to 57.5 µM. In a few lines: as §2
The test system of the next assay is OV90. The assay is described as above. Conditions: Gynecologic cancer cell panel viability, ATPlite luminescence, 48 h; series mostly up to 57.5 µM. In a few lines:
as §2

The subject of a further assay is Tov-21-G. Described as above. The conditions noted are these: Gynecologic cancer cell panel viability, ATPlite luminescence, 48 h; series mostly up to 57.5 µM. Summed up:
as §2

For a further assay, the system named is NIH3T3. The assay is described as follows: qHTS assay to identify novel small-molecules to repurpose for Merkel cell carcinoma treatment (AID 1296009). Also: nearly all actives have a fitted effect of over 60% in size. Also: potency is read from the fitted curve at half-maximal effect. Conditions: MCC and control cell lines, CellTiter-Glo viability, 72 h; at 44.8 µM (top of the series) unless noted. In a few lines: as §1
Another assay concerns C33A. Description: Primary qHTS to identify gynecologic anti-cancer compounds using libraries of approved drugs and bioactive compounds (AID 1345084). Also: nearly all actives have a fitted effect of over 55% in size. Conditions: Gynecologic cancer cell panel viability, ATPlite luminescence, 48 h; series mostly up to 57.5 µM. In a few lines: as §2
The next assay has as its system JEG-3. The description is as above. Conditions: Gynecologic cancer cell panel viability, ATPlite luminescence, 48 h; series mostly up to 57.5 µM. Summed up: as §2
A further assay relates to PA-1. The description is as above. The conditions noted are these: Gynecologic cancer cell panel viability, ATPlite luminescence, 48 h; series mostly up to 57.5 µM. Summed up: as §2
The next assay concerns SKOV3. The description is as above. The conditions noted are these: Gynecologic cancer cell panel viability, ATPlite luminescence, 48 h; series mostly up to 57.5 µM. In a few lines:
as §2

A further assay has as its system Tov112D. The description is as above. The conditions noted are these: Gynecologic cancer cell panel viability, ATPlite luminescence, 48 h; series mostly up to 57.5 µM. Summed up:
as §2

The nature of assay [2]: qHTS assay to identify inhibitors of the type 1 interferon - major histocompatibility complex class I in skeletal muscle: Counter screen cell viability and HiBit confirmation (AID 1347412). Also: nearly all actives have a fitted effect of over 60% in size. Also: potency is read from the fitted curve at half-maximal effect. Conditions: iHSKM muscle cells + IFN-b, HiBiT or CellTiter-Glo, 24 h; Potency: HiBiT; Viability, at 45.9 µM (top of the series). Summed up:
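After 24 h with human IFN-beta (4 ng/ml) and compound titrations (top 46 uM final, 1:3, 12 points), HLA-B HiBit myoblasts were lysed for either Nano-Glo HiBiT luminescence or CellTiter Glo viability on paired plates.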

SMILES strings stand for the structures. Inconclusive results are not listed. A number with no mark means an inactive call. Activity calls are given as the source filed them. Calls follow the shape of the dose curve; as a rule, active = well fitted curve in the direction sought with a large enough effect; inconclusive = small, poorly fitted or top-dose-only effect, or another doubt; inactive = no such curve, though single readings can be large; an effect the other way counts as inactive or inconclusive.

On to `CCCCCCCCCCCCCCCC(=O)OC[C@@H](NC(=O)C(Cl)Cl)[C@H](O)c1ccc([N+](=O)[O-])cc1`, for which the Potency result in the assay with MCC-13, in the assay on MCC-26, with MKL-1, with MKL-2, in the assay on UISO and in the assay on WaGa was “inactive” each time. Also, in assay [1], the Potency result was “inactive”.

`Cc1coc2c1C(=O)C(=O)c1c-2ccc2c(C)cccc12`: the Potency entry with MCC-13, in the assay with MCC-26, in the assay with MKL-1, in the assay with MKL-2, in the assay on WaGa and in the assay on CASKI was “inactive” in each case. Moreover, the Potency entry in the assay with Es-2, in the assay with HeLa, with Hek293T, in the assay on OV90 and with Tov-21-G was “inactive” in each case.

With `CC(=O)ON=C1C(c2c(O)[nH]c3cc(Br)ccc23)=Nc2ccccc21`, the Potency result in the assay with MCC-13, in the assay with MCC-26 and with MKL-2 was “inactive” each time.

Turning to `CCN(C(=O)c1c(O)c2c(Cl)cccc2n(C)c1=O)c1ccccc1`, the Potency entry with MCC-13, with MCC-26, in the assay on MKL-1, with MKL-2 and in the assay with WaGa was “inactive” throughout.

On to `C#C[C@]1(O)CC[C@@H]2[C@@H]3CCc4cc(O)ccc4[C@H]3CC[C@@]21C`, for which the Potency entry with MCC-13, with MCC-26, with MKL-1 and in the assay with WaGa was “inactive” each time.

For `COC(=O)[C@@H]1[C@H]2C[C@@H]3c4[nH]c5ccccc5c4CCN3C[C@@H]2CC[C@@H]1O`, the Potency result with MCC-13, in the assay on MCC-26, in the assay with MKL-1, with UISO and in the assay with WaGa was “inactive” each time.

As for `CC(=O)O[C@]1(C(C)=O)CC[C@H]2[C@@H]3C=C(C)C4=CC(=O)CC[C@]4(C)[C@@H]3CC[C@@]21C`, the Potency entry in the assay with MCC-13 and in the assay on MCC-26 was “inactive” each time. Also, the Potency in the assay with MKL-1 was 3320 nM (active); with MKL-2, 2350 nM (active); in the assay on WaGa, 1870 nM (active).

Consider `Cn1cc(C=CC(=O)c2cccc(F)c2)cc1C=CC(=O)NO`, for which the Potency result in the assay on MCC-13, with MCC-26, in the assay on MKL-1 and in the assay with UISO was “inactive” each time. In addition, the call in the assay with NIH3T3 was inactive.

In the case of `CON=C(C(=O)N[C@@H]1C(=O)N2C(C(=O)O)=C(CSC(=O)c3ccco3)CS[C@H]12)c1csc(N)n1`, the Potency entry with MCC-13, in the assay with MCC-26, with MKL-1, in the assay on MKL-2 and in the assay with WaGa was “inactive” throughout.

Take `CCn1c(=O)c2c(nc(C=Cc3ccc(OC)c(OC)c3)n2C)n(CC)c1=O`: the Potency entry with MCC-13, in the assay on MCC-26, in the assay on MKL-1, in the assay on UISO, in the assay with WaGa and with C33A was “inactive” each time. The Potency result in the assay on CASKI, with Es-2, in the assay on HeLa, in the assay on Hek293T, in the assay with JEG-3 and in the assay with OV90 was “inactive” in each case. In addition, the Potency entry in the assay with PA-1, in the assay with SKOV3, with Tov-21-G and with Tov112D was “inactive” throughout. In addition, the call in the assay on NIH3T3 was inactive.

With `CC(C)c1cc(C(C)C)c(CC(=O)NS(=O)(=O)Oc2c(C(C)C)cccc2C(C)C)c(C(C)C)c1`, the Potency result in the assay on MCC-13, with MCC-26, in the assay on MKL-1, in the assay on MKL-2, in the assay on WaGa and with C33A was “inactive” in each case. Also, the Potency entry in the assay with CASKI, in the assay on Es-2, in the assay with JEG-3, in the assay with OV90, in the assay with SKOV3 and in the assay on Tov-21-G was “inactive” throughout. Moreover, the Potency entry (in the assay with Tov112D; in assay [2]) was “inactive” throughout.

Take `COc1cccc2c1C(=O)c1c(O)c3c(c(O)c1C2=O)C[C@@](O)(C(=O)CO)C[C@H]3O[C@H]1C[C@H](N)[C@H](O)[C@H](C)O1`: the Potency in the assay with MCC-13 is 2640 nM (active); with MCC-26 it was 2350 nM (active); in the assay with MKL-1, 118 nM (active); in the assay with WaGa it was 74.3 nM (active).

Take `COc1cccc2c1C(=O)c1c(O)c3c(c(O)c1C2=O)C[C@@](O)(C(=O)CO)C[C@@H]3O[C@H]1C[C@H](N)[C@H](OC2CCCCO2)[C@H](C)O1` (stereo not given in full): the Potency in the assay with MCC-13 is 5260 nM (active); in the assay with MCC-26, 3720 nM (active); in the assay with MKL-1 it was 2640 nM (active); with UISO, 1660 nM (active); in the assay on WaGa, 1660 nM (active).

As for `NC(=O)N1CCC(CC(=O)N2CCC([C@H]3c4ncc(Br)cc4CCc4cc(Cl)cc(Br)c43)CC2)CC1`, the Potency result with MCC-13 and with MCC-26 was “inactive” throughout. For the same compound, the Potency in the assay with WaGa is 11800 nM (active).

Take `NC(=O)c1cccc(-c2cccc(OC(=O)NC3CCCCC3)c2)c1`: the Potency result in the assay with MCC-13, in the assay with MKL-1, in the assay on MKL-2, in the assay with UISO and in the assay with WaGa was “inactive” throughout. For the same compound, the compound was classed as inactive in the assay with NIH3T3.

On to `C=C(C)[C@@H]1CC[C@]2(C)CC[C@]3(C)[C@H](CC[C@@H]4[C@@]5(C)CC[C@H](O)C(C)(C)[C@H]5CC[C@]43C)[C@@H]12`, for which the Potency result in the assay with MCC-13, in the assay with MKL-1, with MKL-2, with UISO and with WaGa was “inactive” throughout. Besides, the compound was classed as inactive with NIH3T3.

With `C=C(C)[C@@H]1CC[C@]2(C(=O)O)CC[C@]3(C)[C@H](CC[C@@H]4[C@@]5(C)CC[C@H](O)C(C)(C)[C@@H]5CC[C@]43C)[C@@H]12`, the Potency result in the assay on MCC-13, with MKL-1, in the assay on MKL-2, with UISO and with WaGa was “inactive” each time.

Take `CC(C)c1cnn2c(NCc3ccccc3)cc(NCCCCCCN)nc12`: the Potency result (with MCC-13; in the assay with MCC-26; with UISO; with WaGa; in assay [2]) was “inactive” in each case.

As for `Cn1cc(CNCC2CCN(c3ncc(C(=O)NO)cn3)CC2)c2ccccc21`, the Potency with MCC-13 was 833 nM (active); in the assay on MCC-26, 590 nM (active); with MKL-2, 33.2 nM (active); in the assay with UISO, 264 nM (active); in the assay with WaGa, 29.6 nM (active); in assay [2] it was 157 nM (active).

Regarding `COc1cc(C[C@@H](CO)[C@H](CO)Cc2ccc(O)c(OC)c2)ccc1O`, the Potency entry in the assay on MCC-13 and in the assay on MCC-26 was “inactive” in each case. In addition, the Potency with MKL-2 was 16600 nM (active). Moreover, in the assay on NIH3T3, the call was inactive.

Turning to `Cc1cnc(NC(=O)Nc2cc(Br)c(C)cc2OC[C@@H]2CNCCO2)cn1`, the Potency entry (in the assay on MCC-13; with MCC-26; with MKL-2; with WaGa; in assay [2]) was “inactive” each time.
